Data on 7 sequences can be found in the supplement of paper PMC6555819.

Assay in all cases: PBM binding z-score (relative to random genomic background probes); higher = stronger binding; sequences stand for … in GC…GCGATTGACAGCGTAGAATGAAGG
In test [1] the test system is RARb homodimer (NR concentration 270 nM). The procedure, abridged: (§1)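 Custom Agilent 4×180K protein-binding microarrays carried double-stranded probes, each with a 34-nt variable region. These regions held direct-repeat seeds, single-nucleotide variants, half-site ablations and random human genomic background sequences. Ligand-free nuclear receptor dimers were incubated on the arrays for 1 h, antibodies against each partner (one per run) detected binding, and scanned fluorescence was regression-normalized. Binding z-scores take the random background probes as reference.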

The subject of test [2] is RARg:RXRa (NR concentration 270 nM, RXRa partner concentration 90 nM). The essentials:
as §1

Test [3] relates to RARg homodimer (NR concentration 270 nM). The procedure, abridged: as §1
For test [4], the system named is RXRa DBDmut IVT, anti-RXR (DBD mutation: RXRa K156A/R161A, NR concentration 90 nM). The essentials:
as §1

The subject of test [5] is RXRa homodimer (NR concentration 180 nM). The procedure, abridged:
as §1

Test [6] deals with THRa:RXRa (NR concentration 90 nM, RXRa partner concentration 90 nM). The procedure, abridged: as §1
Test [7] deals with THRa homodimer (NR concentration 90 nM). The procedure, abridged:
as §1

The subject of test [8] is VDR homodimer (NR concentration 270 nM). The essentials: as §1

For the sequence AGTCAAAGTTCATCTAGGTAACGGAAGATATGCT, the PBM binding z-score was 4.04 in test [1]; 5.6 in test [2]; 6.13 in test [3]; 4.58 in test [4]; 4.85 in test [5]; 3.33 in test [6]. The values for the PBM binding z-score in test [7] and in test [8] were 0.388 and 5.59, respectively.
Take CAAACTAGGTCAAAGGTTAAAGTCGAGCCAACCA: the PBM binding z-score came to 3.86 in test [1]; 7.3 in test [2]; 5.26 in test [3]; 2.59 in test [4]; 8.93 in test [5]; 4.29 in test [6]. In addition, the PBM binding z-score in test [7] was found to be 1.04; in test [8], 1.6.
As to CCTACTGGCCCATCAGGTCATTGATATCAACGTT, the PBM binding z-score turned out to be 2.36 in test [1]; 1.72 in test [2]; 1.54 in test [3]; 0.0636 in test [4]; 1.13 in test [5]; 3.29 in test [6]. For the same sequence, the PBM binding z-score in test [7] amounted to 3.04; in test [8], 1.9.
Consider CCCGCTAGGTCAATGGTCAGCTAAAGCAGCTCGC, for which the PBM binding z-score came out at 3.03 in test [1]; 3.62 in test [2]; 4.76 in test [3]; 1.28 in test [4]; 2.37 in test [5]; 2.27 in test [6]. Also, the PBM binding z-score was 0.886 in test [7] and -0.00101 in test [8].
For CCTCGGAGGACAACAGGAGGTTAGAGCTGCCAGA, the PBM binding z-score in test [1] was 1.12; in test [2], 0.878; in test [3], 1.47; in test [4], 0.257; in test [5] it was -0.0815; in test [6], 1.19. In addition, the PBM binding z-score in test [7] came to 0.00678; in test [8], 0.0214.
CGTCCAAGGTCAGAGAGGTCGGTGAATGCCGAGT: the PBM binding z-score in test [1] was determined as 4.09; in test [2], 4.84; in test [3] it was 5.91; in test [4], 2.7; in test [5] it was 3.93; in test [6] it was 3.66. Moreover, the PBM binding z-score in test [7] was determined as 1.38; in test [8], 3.09.
For AGAATGACGTTAAGATCAGGGAAACAGAATACAT, the PBM binding z-score in test [1] was -0.348; in test [2] it was 0.0241; in test [3], 0.396; in test [4], -0.43; in test [5], 0.183; in test [6], -0.0731. Also, the values for the PBM binding z-score in test [7] and in test [8] were -0.547 and -0.184, respectively.
